The results in this text go back to the supplement of paper PMC11001985.

Sequence of UniProt O75369 (O75369 whole entry): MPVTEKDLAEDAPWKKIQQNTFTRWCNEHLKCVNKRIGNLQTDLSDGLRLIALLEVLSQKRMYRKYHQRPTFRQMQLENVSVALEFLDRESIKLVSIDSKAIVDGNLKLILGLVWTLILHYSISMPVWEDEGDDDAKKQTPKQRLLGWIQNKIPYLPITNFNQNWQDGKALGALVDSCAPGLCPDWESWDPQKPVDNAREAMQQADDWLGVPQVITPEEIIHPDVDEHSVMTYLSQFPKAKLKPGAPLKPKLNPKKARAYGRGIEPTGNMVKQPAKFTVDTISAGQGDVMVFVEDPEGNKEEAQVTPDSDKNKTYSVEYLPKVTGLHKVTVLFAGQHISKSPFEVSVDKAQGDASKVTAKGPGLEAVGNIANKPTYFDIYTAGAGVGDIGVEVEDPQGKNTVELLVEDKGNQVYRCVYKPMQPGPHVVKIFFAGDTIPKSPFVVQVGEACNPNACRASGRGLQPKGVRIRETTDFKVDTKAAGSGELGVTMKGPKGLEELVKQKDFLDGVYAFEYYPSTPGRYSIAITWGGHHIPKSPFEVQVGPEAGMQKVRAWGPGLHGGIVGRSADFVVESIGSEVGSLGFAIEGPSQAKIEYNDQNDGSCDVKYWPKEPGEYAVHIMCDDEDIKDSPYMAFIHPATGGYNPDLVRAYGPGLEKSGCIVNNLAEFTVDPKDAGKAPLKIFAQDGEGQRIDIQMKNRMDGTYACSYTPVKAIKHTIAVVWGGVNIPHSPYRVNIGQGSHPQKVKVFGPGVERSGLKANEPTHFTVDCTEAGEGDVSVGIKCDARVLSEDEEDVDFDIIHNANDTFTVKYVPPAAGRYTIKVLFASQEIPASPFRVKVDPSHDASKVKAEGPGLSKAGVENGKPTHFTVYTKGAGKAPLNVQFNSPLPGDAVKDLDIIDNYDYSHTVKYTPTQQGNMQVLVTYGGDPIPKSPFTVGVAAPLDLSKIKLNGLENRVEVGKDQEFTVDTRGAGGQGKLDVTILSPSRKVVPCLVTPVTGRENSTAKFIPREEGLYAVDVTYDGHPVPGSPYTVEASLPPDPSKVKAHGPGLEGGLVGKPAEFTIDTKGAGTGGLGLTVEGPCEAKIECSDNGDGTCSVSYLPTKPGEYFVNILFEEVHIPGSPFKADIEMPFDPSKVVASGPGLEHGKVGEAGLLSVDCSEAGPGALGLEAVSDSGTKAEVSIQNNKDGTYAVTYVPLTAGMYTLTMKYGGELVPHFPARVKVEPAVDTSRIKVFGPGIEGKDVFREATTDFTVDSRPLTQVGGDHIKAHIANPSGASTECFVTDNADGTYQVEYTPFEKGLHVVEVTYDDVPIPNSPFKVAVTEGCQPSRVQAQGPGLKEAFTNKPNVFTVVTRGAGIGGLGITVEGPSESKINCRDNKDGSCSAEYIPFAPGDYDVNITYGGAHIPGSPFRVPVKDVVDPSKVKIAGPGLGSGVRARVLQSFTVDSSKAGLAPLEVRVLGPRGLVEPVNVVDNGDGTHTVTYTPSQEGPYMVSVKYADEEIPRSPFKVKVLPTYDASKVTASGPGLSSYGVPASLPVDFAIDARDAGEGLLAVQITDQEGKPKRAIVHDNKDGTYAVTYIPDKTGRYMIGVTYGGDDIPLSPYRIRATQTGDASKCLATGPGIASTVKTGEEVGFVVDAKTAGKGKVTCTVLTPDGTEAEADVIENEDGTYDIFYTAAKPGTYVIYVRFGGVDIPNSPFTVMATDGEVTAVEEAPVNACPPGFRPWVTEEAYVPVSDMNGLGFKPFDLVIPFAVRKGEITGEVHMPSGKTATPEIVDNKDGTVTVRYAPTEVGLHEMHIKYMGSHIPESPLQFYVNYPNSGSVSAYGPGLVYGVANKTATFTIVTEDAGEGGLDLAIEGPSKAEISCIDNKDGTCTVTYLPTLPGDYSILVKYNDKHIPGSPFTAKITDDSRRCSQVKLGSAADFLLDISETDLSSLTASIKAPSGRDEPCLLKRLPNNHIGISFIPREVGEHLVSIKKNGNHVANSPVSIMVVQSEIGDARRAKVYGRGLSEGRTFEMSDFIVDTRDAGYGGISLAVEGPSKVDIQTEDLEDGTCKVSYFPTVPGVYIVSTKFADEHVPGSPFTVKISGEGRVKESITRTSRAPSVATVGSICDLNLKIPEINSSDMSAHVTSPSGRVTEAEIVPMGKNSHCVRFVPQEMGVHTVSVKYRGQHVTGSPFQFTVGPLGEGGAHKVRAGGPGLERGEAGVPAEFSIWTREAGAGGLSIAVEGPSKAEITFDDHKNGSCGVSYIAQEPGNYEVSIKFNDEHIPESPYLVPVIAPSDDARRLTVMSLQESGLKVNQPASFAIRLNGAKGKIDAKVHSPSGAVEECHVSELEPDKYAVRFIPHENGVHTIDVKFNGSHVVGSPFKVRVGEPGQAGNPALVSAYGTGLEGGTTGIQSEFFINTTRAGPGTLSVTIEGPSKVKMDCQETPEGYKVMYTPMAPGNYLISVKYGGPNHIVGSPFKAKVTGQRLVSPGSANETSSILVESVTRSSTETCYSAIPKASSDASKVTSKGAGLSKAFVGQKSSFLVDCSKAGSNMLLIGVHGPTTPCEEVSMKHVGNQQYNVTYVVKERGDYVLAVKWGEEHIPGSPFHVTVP
Sequence of UniProt P40189 (P40189 whole entry): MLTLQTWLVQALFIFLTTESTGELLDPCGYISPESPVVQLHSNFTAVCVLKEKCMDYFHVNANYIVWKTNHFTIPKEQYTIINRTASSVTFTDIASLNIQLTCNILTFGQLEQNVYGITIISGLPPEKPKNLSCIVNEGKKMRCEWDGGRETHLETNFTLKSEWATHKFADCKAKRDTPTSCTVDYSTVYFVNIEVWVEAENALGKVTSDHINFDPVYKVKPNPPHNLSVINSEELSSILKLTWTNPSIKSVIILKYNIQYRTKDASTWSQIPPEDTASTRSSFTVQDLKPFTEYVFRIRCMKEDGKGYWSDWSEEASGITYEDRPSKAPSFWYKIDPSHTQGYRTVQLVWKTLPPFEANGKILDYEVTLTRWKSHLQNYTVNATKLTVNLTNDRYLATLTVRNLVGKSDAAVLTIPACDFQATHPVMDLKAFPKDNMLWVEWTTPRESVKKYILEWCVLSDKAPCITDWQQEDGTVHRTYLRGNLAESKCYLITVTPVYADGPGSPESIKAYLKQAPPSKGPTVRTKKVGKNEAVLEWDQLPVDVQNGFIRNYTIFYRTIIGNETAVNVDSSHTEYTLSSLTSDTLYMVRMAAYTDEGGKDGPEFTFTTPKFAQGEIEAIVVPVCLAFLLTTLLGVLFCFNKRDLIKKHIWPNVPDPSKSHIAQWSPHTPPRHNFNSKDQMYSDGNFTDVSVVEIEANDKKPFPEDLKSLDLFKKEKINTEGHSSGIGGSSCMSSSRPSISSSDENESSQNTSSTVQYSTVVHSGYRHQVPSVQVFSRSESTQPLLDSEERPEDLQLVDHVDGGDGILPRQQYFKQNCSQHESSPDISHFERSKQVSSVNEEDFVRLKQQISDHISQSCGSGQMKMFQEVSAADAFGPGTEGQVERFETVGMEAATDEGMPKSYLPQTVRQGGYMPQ
Sequence of UniProt O14786 (O14786 whole entry): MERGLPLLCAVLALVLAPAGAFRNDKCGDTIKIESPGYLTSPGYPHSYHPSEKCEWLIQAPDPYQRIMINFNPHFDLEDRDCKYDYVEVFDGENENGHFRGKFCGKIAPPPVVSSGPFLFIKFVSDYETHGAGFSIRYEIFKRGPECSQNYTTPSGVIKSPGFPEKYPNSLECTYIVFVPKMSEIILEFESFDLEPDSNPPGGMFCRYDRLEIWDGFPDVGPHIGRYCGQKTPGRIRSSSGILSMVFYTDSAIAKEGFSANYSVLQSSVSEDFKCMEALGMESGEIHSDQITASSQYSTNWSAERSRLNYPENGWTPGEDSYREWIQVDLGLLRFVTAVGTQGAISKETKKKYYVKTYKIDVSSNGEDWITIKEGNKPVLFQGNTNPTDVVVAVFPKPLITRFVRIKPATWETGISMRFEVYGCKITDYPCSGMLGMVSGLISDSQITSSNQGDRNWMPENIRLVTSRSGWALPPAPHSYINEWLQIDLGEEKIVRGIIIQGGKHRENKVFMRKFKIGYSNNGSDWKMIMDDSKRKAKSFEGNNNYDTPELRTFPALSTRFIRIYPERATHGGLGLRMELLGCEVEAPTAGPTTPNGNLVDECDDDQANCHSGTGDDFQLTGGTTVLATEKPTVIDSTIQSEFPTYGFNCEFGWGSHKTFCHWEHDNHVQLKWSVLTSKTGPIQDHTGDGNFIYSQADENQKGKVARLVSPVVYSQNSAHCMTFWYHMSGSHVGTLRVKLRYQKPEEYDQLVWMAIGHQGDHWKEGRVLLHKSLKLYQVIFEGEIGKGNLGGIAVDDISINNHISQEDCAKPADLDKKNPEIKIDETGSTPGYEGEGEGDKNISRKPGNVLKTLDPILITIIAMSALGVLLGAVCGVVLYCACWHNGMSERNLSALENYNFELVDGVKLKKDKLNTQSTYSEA
Sequence of UniProt P41221 (P41221 whole entry): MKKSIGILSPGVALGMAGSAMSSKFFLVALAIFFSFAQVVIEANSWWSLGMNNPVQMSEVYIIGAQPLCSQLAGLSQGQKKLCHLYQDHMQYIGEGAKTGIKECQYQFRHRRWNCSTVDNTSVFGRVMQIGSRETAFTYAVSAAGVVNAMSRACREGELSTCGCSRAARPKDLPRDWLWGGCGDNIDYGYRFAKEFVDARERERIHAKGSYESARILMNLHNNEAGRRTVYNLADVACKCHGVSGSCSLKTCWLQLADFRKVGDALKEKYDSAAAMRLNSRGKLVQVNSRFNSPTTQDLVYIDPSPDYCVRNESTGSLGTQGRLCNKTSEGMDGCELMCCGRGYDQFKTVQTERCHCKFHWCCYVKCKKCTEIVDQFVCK

Compound in the assay: C#CCNC(=O)CCSSCCC(=O)NCCc1ccc(C=O)c(C=O)c1
As to the kind of experiment: lysine labeling ratio R10:1 (500 µM / 50 µM probe), SILAC-ABPP in living cells; higher = lower intrinsic lysine reactivity toward the probe, active = 2 or less. To be noted: HeLa; probe concentrations 500 vs 50 µM. The method, boiled down:
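R, given per lysine, is the filtered median high-probe/low-probe MS1 peptide ratio, with the median then taken across forward and reverse replicates. Cells were living SILAC light and heavy HeLa cells in PBS at room temperature, labelled with 50 µM or 500 µM of an alkyne-tagged, disulfide-linked lysine probe. The ceiling applied is 20.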
In the case of “GANAB (lysine site: K491) (UniProt Q14697)”, the “lysine labeling ratio R10:1” value was 1.12 (active).
Under “CCT8 (lysine site: K37) (UniProt P50990)” stands 1.6 (active); under “XRCC6 (lysine site: K297) (UniProt P12956)”, 1.09 (active).
On to “P30462 (lysine site: K267) (UniProt P01889)”, for which the “lysine labeling ratio R10:1” value was 2.91 (inactive).
Under “FLNB (lysine site: K2470) (UniProt O75369)” stands 1.78 (active); under “PLS3 (lysine site: K346) (UniProt P13797)”, 0.842 (active).
For “ATP6V0A1 (lysine site: K70) (UniProt Q93050)”, the “lysine labeling ratio R10:1” value was 0.55 (active).
Next, UniProt Q9UHN6 (lysine site: K1262): 2.6 (inactive); “WNT5A (lysine site: K208) (UniProt P41221)”: 2.67 (inactive).
In the case of UniProt P62280 (lysine site: K30), the “lysine labeling ratio R10:1” value was 4.32 (inactive).
As for “IL6ST (lysine site: K335) (UniProt P40189)”, the “lysine labeling ratio R10:1” value is 0.692 (active).
With “CLMP (lysine site: K172) (UniProt Q9H6B4)”, the “lysine labeling ratio R10:1” value is 4.28 (inactive).
Next, UniProt Q15149 (lysine site: K195): 4.55 (inactive); “FLNB (lysine site: K1372) (UniProt O75369)”: 2.69 (inactive).
Next, “IGSF3 (lysine site: K642) (UniProt O75054)”: 1.12 (active); “NRP1 (lysine site: K536) (UniProt O14786)”: 5.72 (inactive).
Next, “SPTBN1 (lysine site: K714) (UniProt Q01082)”: 2.12 (inactive).
